# Biological target: AgAbp1
# Test: SPOT peptide array binding signal intensity (averaged, normalized) (arbitrary units (background-subtracted, floor 0; scale differs between SH3 domains)); higher = stronger binding of the SH3 domain to the peptide
# How it was run: (§1)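 Four yeast species supplied the SH3 domains, which were expressed as GST fusions in E. coli BL21(DE3) and purified on glutathione Sepharose. Incubation with cellulose membranes carrying synthetic 15-mer peptides, cysteines exchanged for serines, ran overnight at 4°C at 10 μg/ml in TBS-based blocking buffer. Binding signal is reported as normalized, background-subtracted spot intensity averaged over replicates, in arbitrary units not shared between domains.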
row,Binder,SPOT peptide array binding signal intensity
1,QPPLPSSAPPIPTSH,≤ 0

# Biological target: AgBbc1
# Test: as above
# How it was run: as §1
row,Binder,SPOT peptide array binding signal intensity
1,QPPLPSSAPPIPTSH,≤ 0

# Biological target: AgBem1-D1
# Test: as above
# How it was run: as §1
row,Binder,SPOT peptide array binding signal intensity
1,QPPLPSSAPPIPTSH,≤ 0

# Biological target: AgBzz1-D1
# Test: as above
# How it was run: as §1
row,Binder,SPOT peptide array binding signal intensity
1,QPPLPSSAPPIPTSH,35

# Biological target: AgBzz1-D2
# Test: as above
# How it was run: as §1
row,Binder,SPOT peptide array binding signal intensity
1,QPPLPSSAPPIPTSH,≤ 0

# Biological target: AgCyk3
# Test: as above
# How it was run: as §1
row,Binder,SPOT peptide array binding signal intensity
1,QPPLPSSAPPIPTSH,≤ 0

# Biological target: AgFus1
# Test: as above
# How it was run: as §1
row,Binder,SPOT peptide array binding signal intensity
1,QPPLPSSAPPIPTSH,≤ 0

# Biological target: AgHof1
# Test: as above
# How it was run: as §1
row,Binder,SPOT peptide array binding signal intensity
1,QPPLPSSAPPIPTSH,≤ 0

# Biological target: AgHse1
# Test: as above
# How it was run: as §1
row,Binder,SPOT peptide array binding signal intensity
1,QPPLPSSAPPIPTSH,≤ 0

# Biological target: AgLsb1
# Test: as above
# How it was run: as §1
row,Binder,SPOT peptide array binding signal intensity
1,QPPLPSSAPPIPTSH,≤ 0

# Biological target: AgLsb4
# Test: as above
# How it was run: as §1
row,Binder,SPOT peptide array binding signal intensity
1,QPPLPSSAPPIPTSH,≤ 0

# Biological target: AgMyo5
# Test: as above
# How it was run: as §1
row,Binder,SPOT peptide array binding signal intensity
1,QPPLPSSAPPIPTSH,1730

# Biological target: AgNbp2
# Test: as above
# How it was run: as §1
row,Binder,SPOT peptide array binding signal intensity
1,QPPLPSSAPPIPTSH,≤ 0

# Biological target: AgRvs167
# Test: as above
# How it was run: as §1
row,Binder,SPOT peptide array binding signal intensity
1,QPPLPSSAPPIPTSH,≤ 0

# Biological target: AgSho1
# Test: as above
# How it was run: as §1
row,Binder,SPOT peptide array binding signal intensity
1,QPPLPSSAPPIPTSH,≤ 0

# Biological target: AgSla1-D1-D2
# Test: as above
# How it was run: as §1
row,Binder,SPOT peptide array binding signal intensity
1,QPPLPSSAPPIPTSH,≤ 0

# Biological target: AgSla1-D3
# Test: as above
# How it was run: as §1
row,Binder,SPOT peptide array binding signal intensity
1,QPPLPSSAPPIPTSH,≤ 0

# Biological target: CaAbp1-D1
# Test: as above
# How it was run: as §1
row,Binder,SPOT peptide array binding signal intensity
1,QPPLPSSAPPIPTSH,≤ 0

# Biological target: CaAbp1-D2
# Test: as above
# How it was run: as §1
row,Binder,SPOT peptide array binding signal intensity
1,QPPLPSSAPPIPTSH,≤ 0

# Biological target: CaBbc1
# Test: as above
# How it was run: as §1
row,Binder,SPOT peptide array binding signal intensity
1,QPPLPSSAPPIPTSH,≤ 0

# Biological target: CaBem1-D1
# Test: as above
# How it was run: as §1
row,Binder,SPOT peptide array binding signal intensity
1,QPPLPSSAPPIPTSH,8.5

# Biological target: CaBzz1-D1
# Test: as above
# How it was run: as §1
row,Binder,SPOT peptide array binding signal intensity
1,QPPLPSSAPPIPTSH,≤ 0

# Biological target: CaBzz1-D2
# Test: as above
# How it was run: as §1
row,Binder,SPOT peptide array binding signal intensity
1,QPPLPSSAPPIPTSH,2.5

# Biological target: CaCyk3
# Test: as above
# How it was run: as §1
row,Binder,SPOT peptide array binding signal intensity
1,QPPLPSSAPPIPTSH,≤ 0

# Biological target: CaFus1
# Test: as above
# How it was run: as §1
row,Binder,SPOT peptide array binding signal intensity
1,QPPLPSSAPPIPTSH,≤ 0

# Biological target: CaHof1
# Test: as above
# How it was run: as §1
row,Binder,SPOT peptide array binding signal intensity
1,QPPLPSSAPPIPTSH,≤ 0

# Biological target: CaHse1
# Test: as above
# How it was run: as §1
row,Binder,SPOT peptide array binding signal intensity
1,QPPLPSSAPPIPTSH,≤ 0

# Biological target: CaLsb1
# Test: as above
# How it was run: as §1
row,Binder,SPOT peptide array binding signal intensity
1,QPPLPSSAPPIPTSH,≤ 0

# Biological target: CaLsb4
# Test: as above
# How it was run: as §1
row,Binder,SPOT peptide array binding signal intensity
1,QPPLPSSAPPIPTSH,≤ 0

# Biological target: CaMyo5
# Test: as above
# How it was run: as §1
row,Binder,SPOT peptide array binding signal intensity
1,QPPLPSSAPPIPTSH,510

# Biological target: CaNbp2
# Test: as above
# How it was run: as §1
row,Binder,SPOT peptide array binding signal intensity
1,QPPLPSSAPPIPTSH,≤ 0

# Biological target: CaRvs167
# Test: as above
# How it was run: as §1
row,Binder,SPOT peptide array binding signal intensity
1,QPPLPSSAPPIPTSH,≤ 0

# Biological target: CaRvs167-3
# Test: as above
# How it was run: as §1
row,Binder,SPOT peptide array binding signal intensity
1,QPPLPSSAPPIPTSH,0.5

# Biological target: CaSho1
# Test: as above
# How it was run: as §1
row,Binder,SPOT peptide array binding signal intensity
1,QPPLPSSAPPIPTSH,≤ 0

# Biological target: CaSla1-D1-D2
# Test: as above
# How it was run: as §1
row,Binder,SPOT peptide array binding signal intensity
1,QPPLPSSAPPIPTSH,≤ 0

# Biological target: CaSla1-D3
# Test: as above
# How it was run: as §1
row,Binder,SPOT peptide array binding signal intensity
1,QPPLPSSAPPIPTSH,≤ 0

# Biological target: ScAbp1
# Test: as above
# How it was run: as §1
row,Binder,SPOT peptide array binding signal intensity
1,QPPLPSSAPPIPTSH,≤ 0

# Biological target: ScBbc1
# Test: as above
# How it was run: as §1
row,Binder,SPOT peptide array binding signal intensity
1,QPPLPSSAPPIPTSH,≤ 0

# Biological target: ScBem1-D1
# Test: as above
# How it was run: as §1
row,Binder,SPOT peptide array binding signal intensity
1,QPPLPSSAPPIPTSH,≤ 0

# Biological target: ScBzz1-D1
# Test: as above
# How it was run: as §1
row,Binder,SPOT peptide array binding signal intensity
1,QPPLPSSAPPIPTSH,≤ 0

# Biological target: ScBzz1-D2
# Test: as above
# How it was run: as §1
row,Binder,SPOT peptide array binding signal intensity
1,QPPLPSSAPPIPTSH,≤ 0

# Biological target: ScCyk3
# Test: as above
# How it was run: as §1
row,Binder,SPOT peptide array binding signal intensity
1,QPPLPSSAPPIPTSH,≤ 0

# Biological target: ScFus1
# Test: as above
# How it was run: as §1
row,Binder,SPOT peptide array binding signal intensity
1,QPPLPSSAPPIPTSH,≤ 0

# Biological target: ScHof1
# Test: as above
# How it was run: as §1
row,Binder,SPOT peptide array binding signal intensity
1,QPPLPSSAPPIPTSH,≤ 0

# Biological target: ScHse1
# Test: as above
# How it was run: as §1
row,Binder,SPOT peptide array binding signal intensity
1,QPPLPSSAPPIPTSH,≤ 0

# Biological target: ScLsb1
# Test: as above
# How it was run: as §1
row,Binder,SPOT peptide array binding signal intensity
1,QPPLPSSAPPIPTSH,≤ 0

# Biological target: ScLsb2
# Test: as above
# How it was run: as §1
row,Binder,SPOT peptide array binding signal intensity
1,QPPLPSSAPPIPTSH,≤ 0

# Biological target: ScLsb3
# Test: as above
# How it was run: as §1
row,Binder,SPOT peptide array binding signal intensity
1,QPPLPSSAPPIPTSH,≤ 0

# Biological target: ScLsb4
# Test: as above
# How it was run: as §1
row,Binder,SPOT peptide array binding signal intensity
1,QPPLPSSAPPIPTSH,≤ 0

# Biological target: ScMyo3
# Test: as above
# How it was run: as §1
row,Binder,SPOT peptide array binding signal intensity
1,QPPLPSSAPPIPTSH,2510

# Biological target: ScMyo5
# Test: as above
# How it was run: as §1
row,Binder,SPOT peptide array binding signal intensity
1,QPPLPSSAPPIPTSH,1600

# Biological target: ScNbp2
# Test: as above
# How it was run: as §1
row,Binder,SPOT peptide array binding signal intensity
1,QPPLPSSAPPIPTSH,≤ 0

# Biological target: ScPex13
# Test: as above
# How it was run: as §1
row,Binder,SPOT peptide array binding signal intensity
1,QPPLPSSAPPIPTSH,≤ 0

# Biological target: ScRvs167
# Test: as above
# How it was run: as §1
row,Binder,SPOT peptide array binding signal intensity
1,QPPLPSSAPPIPTSH,≤ 0

# Biological target: ScSho1
# Test: as above
# How it was run: as §1
row,Binder,SPOT peptide array binding signal intensity
1,QPPLPSSAPPIPTSH,≤ 0

# Biological target: ScSla1-D1-D2
# Test: as above
# How it was run: as §1
row,Binder,SPOT peptide array binding signal intensity
1,QPPLPSSAPPIPTSH,≤ 0

# Biological target: ScSla1-D3
# Test: as above
# How it was run: as §1
row,Binder,SPOT peptide array binding signal intensity
1,QPPLPSSAPPIPTSH,≤ 0

# Biological target: SpAbp1-D1
# Test: as above
# How it was run: as §1
row,Binder,SPOT peptide array binding signal intensity
1,QPPLPSSAPPIPTSH,2.5

# Biological target: SpBbc1
# Test: as above
# How it was run: as §1
row,Binder,SPOT peptide array binding signal intensity
1,QPPLPSSAPPIPTSH,4.25

# Biological target: SpBzz1-D1
# Test: as above
# How it was run: as §1
row,Binder,SPOT peptide array binding signal intensity
1,QPPLPSSAPPIPTSH,≤ 0

# Biological target: SpBzz1-D2
# Test: as above
# How it was run: as §1
row,Binder,SPOT peptide array binding signal intensity
1,QPPLPSSAPPIPTSH,≤ 0
2,ISPPASPPPEFDFSK,1

# Biological target: SpCyk3
# Test: as above
# How it was run: as §1
row,Binder,SPOT peptide array binding signal intensity
1,QPPLPSSAPPIPTSH,≤ 0
2,ISPPASPPPEFDFSK,≤ 0

# Biological target: SpHof1
# Test: as above
# How it was run: as §1
row,Binder,SPOT peptide array binding signal intensity
1,QPPLPSSAPPIPTSH,≤ 0
2,ISPPASPPPEFDFSK,≤ 0

# Biological target: SpHof1-2
# Test: as above
# How it was run: as §1
row,Binder,SPOT peptide array binding signal intensity
1,QPPLPSSAPPIPTSH,≤ 0
2,ISPPASPPPEFDFSK,0.5

# Biological target: SpHof1-3
# Test: as above
# How it was run: as §1
row,Binder,SPOT peptide array binding signal intensity
1,QPPLPSSAPPIPTSH,≤ 0
2,ISPPASPPPEFDFSK,≤ 0

# Biological target: SpHse1
# Test: as above
# How it was run: as §1
row,Binder,SPOT peptide array binding signal intensity
1,QPPLPSSAPPIPTSH,17.5
2,ISPPASPPPEFDFSK,6

# Biological target: SpLsb1
# Test: as above
# How it was run: as §1
row,Binder,SPOT peptide array binding signal intensity
1,QPPLPSSAPPIPTSH,≤ 0
2,ISPPASPPPEFDFSK,≤ 0

# Biological target: SpLsb4
# Test: as above
# How it was run: as §1
row,Binder,SPOT peptide array binding signal intensity
1,QPPLPSSAPPIPTSH,≤ 0
2,ISPPASPPPEFDFSK,≤ 0

# Biological target: SpMyo1
# Test: as above
# How it was run: as §1
row,Binder,SPOT peptide array binding signal intensity
1,QPPLPSSAPPIPTSH,1080
2,ISPPASPPPEFDFSK,877

# Biological target: SpNbp2
# Test: as above
# How it was run: as §1
row,Binder,SPOT peptide array binding signal intensity
1,QPPLPSSAPPIPTSH,≤ 0
2,ISPPASPPPEFDFSK,≤ 0

# Biological target: SpPex13
# Test: as above
# How it was run: as §1
row,Binder,SPOT peptide array binding signal intensity
1,QPPLPSSAPPIPTSH,1
2,ISPPASPPPEFDFSK,≤ 0

# Biological target: SpRvs167
# Test: as above
# How it was run: as §1
row,Binder,SPOT peptide array binding signal intensity
1,QPPLPSSAPPIPTSH,≤ 0
2,ISPPASPPPEFDFSK,≤ 0

# Biological target: SpSla1-D1-D2
# Test: as above
# How it was run: as §1
row,Binder,SPOT peptide array binding signal intensity
1,QPPLPSSAPPIPTSH,≤ 0
2,ISPPASPPPEFDFSK,1

# Biological target: SpSla1-D3
# Test: as above
# How it was run: as §1
row,Binder,SPOT peptide array binding signal intensity
1,QPPLPSSAPPIPTSH,3.5
2,ISPPASPPPEFDFSK,3
